Experimental data as given in PubChem BioAssay (Tox21).
Several values for one entry are separate records, joined by “and”; a condition that tells them apart may be missing. Identical values can stand only once. Values without a mark were called inactive. Records with an inconclusive call do not appear. Where a call stands in place of a potency, no number is given. Activity calls are given as the source filed them. Unless noted, the call rests on the fitted dose curve; in most records, active means well fitted curve in the direction sought with a large enough effect in the repeat runs; inconclusive means weak or mixed curves; inactive means no such curve, though single readings can be large; an effect the other way counts as inactive or inconclusive.

Tests used:
[1] = qHTS assay to identify small molecule agonists of the androgen receptor (AR) signaling pathway in the presence of an antagonist - cell viability counter screen (AID 1259379); further: nearly all actives have a fitted effect of over 25% in size; further: potency means the concentration at half of the fitted maximal effect
Summary of the method: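 In MDA-kb2 cells (human breast carcinoma, MMTV-luciferase), compounds at 15 concentrations plus 3.0uM nilutamide; 16 hr, 37C, 0% CO2; CellTiter-Fluor fluorescence read for viability.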

[2] = target: Androgen receptor (Homo sapiens) (UniProt P10275); assay: qHTS assay to identify small molecule agonists of the androgen receptor (AR) signaling pathway in the presence of an antagonist (AID 1259381; calls by dose curve; further: nearly all actives have a fitted effect of over 15% in size; further: potency means the concentration at half of the fitted maximal effect)
Summary of the method: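 Here, 15-concentration compound series were pin-transferred onto MDA-kb2 MMTV-luciferase cells already dosed with nilutamide (3.0uM final). After 16hr at 37C, ONE-Glo was added and luminescence read 30min later at room temperature.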

[3] = qHTS assay to identify small molecule antagonists of the estrogen receptor beta (ER-beta) signaling pathway - cell viability counter screen (AID 1259382); further: nearly all actives have a fitted effect of over 55% in size; further: potency means the concentration at half of the fitted maximal effect
Summary of the method: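 Tox21 10K library tested in qHTS format on ER-beta-bla HEK293T cells stimulated with 1nM E2; 16 hr treatment at 37C. Same-well CellTiter-Glo luminescence served as the cell viability measure.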

[4] = target: Estrogen receptor (Homo sapiens) (UniProt P03372); assay: qHTS assay to identify small molecule agonists of the estrogen receptor alpha (ER-alpha) signaling pathway in the presence of an antagonist (AID 1259383; calls by dose curve; further: nearly all actives have a fitted effect of over 15% in size; further: potency means the concentration at half of the fitted maximal effect; on activation: top concentration of the series differs between compounds)
Summary of the method: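 In VM7Luc4E2 cells, 4,000 per well, compounds at 15 concentrations were co-incubated 22hr at 37C with 10.0nM final ICI-182,780. Luminescence from the stably transfected 4×ERE-luciferase reporter was recorded 30min after ONE-Glo addition.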

[5] = target: Thyrotropin receptor (Homo sapiens) (UniProt P16473); assay: qHTS assay to identify small molecule antagonists of the thyroid stimulating hormone receptor (TSHR) signaling pathway (AID 1259385; calls by dose curve; further: nearly all actives have a fitted effect of over 20% in size)
Summary of the method: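 TSHR-HEK293 cells (800/well) plated 18 h, then compounds with Ro20-1724 and TSH at 1.5 ng/mL final, 30 min at room temperature. cAMP quantified by HTRF (cAMP-d2/anti-cAMP-cryptate, 1 h); 15 concentrations in triplicate.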

[6] = qHTS assay to identify small molecule agonists of the estrogen receptor alpha (ER-alpha) signaling pathway in the presence of an antagonist - cell viability counter screen (AID 1259386);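 further: cells exposed to compounds for 22 h at 37 °C before the viability read; nearly all actives have a fitted effect of over 30% in size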; further: potency means the concentration at half of the fitted maximal effect
Summary of the method: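 Fluorescent CellTiter-Fluor viability signal from VM7Luc4E2 cells, with the reagent added during the final hour of a 22hr compound exposure at 37C in the presence of 10.0nM ICI-182,780.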

[7] = target: Progesterone receptor (Homo sapiens) (UniProt P06401); assay: qHTS assay to identify small molecule agonists of the progesterone receptor (PR) signaling pathway (AID 1346784; calls by dose curve; further: nearly all actives have a fitted effect of over 30% in size)
Summary of the method: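 Agonist mode, quantitative HTS format in a HEK 293T line expressing a UAS-controlled beta-lactamase reporter; 16 hr compound exposure at 37C in 2% charcoal-stripped FBS, then LiveBLAzer B/G FRET fluorescence.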

[8] = target: Progesterone receptor (Homo sapiens) (UniProt P06401); assay: qHTS assay to identify small molecule antagonists of the progesterone receptor (PR) signaling pathway (AID 1346795; active means well fitted inhibition curve with a large enough effect in the signal ratio in the repeat runs, not every such curve was filed as active; the % refers to the signal ratio; further: potency means the concentration at half of the fitted maximal effect)
Summary of the method: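 HEK293T PR-UAS-bla reporter cells in charcoal-stripped serum (2%) received compound after a 6 hr settling period, followed by R5020 agonist at 1 nM final; 16 hr incubation preceded the FRET substrate step and fluorescence measurement.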

[9] = qHTS assay to identify small molecule agonists of the progesterone receptor (PR) signaling pathway - cell viability counter screen (AID 1346799; calls by dose curve; further: nearly all actives have a fitted effect of over 45% in size; further: potency means the concentration at half of the fitted maximal effect)
Summary of the method: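 Counter screen for cytotoxicity: compound-treated PR-UAS-bla HEK293T cells (16 hr, 37C, 5% CO2) were assayed with CellTiter-Glo, luminescence measured after 30 min at room temperature.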

[10] = qHTS assay to identify small molecule antagonists of the TGF-beta/Smad signaling pathway - cell viability counter screen (AID 1346824); further: nearly all actives have a fitted effect of over 50% in size; further: potency means the concentration at half of the fitted maximal effect
Summary of the method: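 SBE-bla HEK 293T cells, incubated overnight, then compound plus 0.25 ng/mL TGF-beta1 (stock added) for 5 hr at 37 C. Viability was read in the same wells by CellTiter-Glo luminescence after 30 min at room temperature.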

[11] = qHTS assay to identify small molecule agonists of the TGF-beta/Smad signaling pathway (AID 1346859; active means well fitted activation curve with a large enough effect in the signal ratio in the repeat runs, not every such curve was filed as active; the % refers to the signal ratio; further: series mostly up to about 77 µM)
Summary of the method: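 Smad-responsive beta-lactamase reporter cells (HEK 293T) received compounds from DMSO stocks after overnight attachment, were incubated 5 hr, then treated 2 hr with FRET substrate before dual-emission fluorescence measurement (405 nm excitation).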

[12] = target: Thyrotropin-releasing hormone receptor (Homo sapiens) (UniProt P34981); assay: qHTS assay to identify small molecule antagonists of the thyrotropin-releasing hormone receptor (TRHR) signaling pathway (AID 1346877; active means well fitted inhibition curve with a large enough effect in the repeat runs, not every such curve was filed as active; further: series mostly up to about 51 µM)
Summary of the method: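 In this cell-based calcium flux format, HEK293 cells expressing TRHR received test compound for 5 min before the agonist TRH (1 nM final). Dye loading lasted 2 h at 37 °C.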

[13] = target: Thyrotropin-releasing hormone receptor (Homo sapiens) (UniProt P34981); assay: qHTS assay to identify small molecule agonists of the thyrotropin-releasing hormone receptor (TRHR) signaling pathway (AID 1346891; calls by dose curve; further: series mostly up to about 58 µM)
Summary of the method: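 Agonist-mode calcium mobilisation screen: TRHR-transfected HEK293 cells cultured overnight (18 h), dye-loaded for 2 h at 37 °C, exposed to compounds, and monitored by fluorescence for 3 min.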

[14] = Human pregnane X receptor (PXR) small molecule agonists, qHTS cell viability counter screen (AID 1346977); further: nearly all actives have a fitted effect of over 50% in size; further: potency means the concentration at half of the fitted maximal effect
Summary of the method: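 Measures live-cell protease fluorescence (CellTiter-Fluor) in PXR-Luc HepG2 cells treated 24hr with compounds at 37C. Cells had 5hr to attach before pin transfer of DMSO solutions.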

[15] = Caspase-3/7 induction in HepG2 cells by small molecules, qHTS assay (AID 1346978); further: nearly all actives have a fitted effect of over 15% in size
Summary of the method: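 Wild-type HepG2 cells, 2,000/well, settled 5 hr at 37 C and 5% CO2, then compound-treated for 17 hr; caspase-3/7 activity read by luminescent Caspase-Glo 3/7 after 30 min at room temperature.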

[16] = qHTS assay to identify small molecule agonists of the estrogen receptor beta (ER-beta) signaling pathway - cell viability counter screen (AID 1259380); further: nearly all actives have a fitted effect of over 30% in size; further: potency means the concentration at half of the fitted maximal effect
Summary of the method: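 Viability of ER-beta-UAS-bla HEK293T cells was determined by CellTiter-Glo luminescence following 16 hr treatment with test compounds at 37C.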

[17] = qHTS assay to identify small molecule agonists or antagonists of the thyroid stimulating hormone receptor (TSHR) signaling pathway - wild type cell line counter screen (AID 1259384; calls by dose curve)
Summary of the method: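 Wild-type Hek293 cells, 800/well, 18 h at 37C, then compound with Ro20-1724 for 30 min RT. cAMP by HTRF (cAMP-d2/anti-cAMP cryptate), 1 h RT, fluorescence read. 15 concentrations, triplicates.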

[18] = qHTS assay to identify small molecule agonists of the TGF-beta/Smad signaling pathway - cell viability counter screen (AID 1346829); further: nearly all actives have a fitted effect of over 45% in size; further: potency means the concentration at half of the fitted maximal effect
Summary of the method: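 SBE-bla HEK 293T cells plated overnight, compound exposure 5 hr at 37 C. Viability read in the same wells by CellTiter-Glo luminescence after 30 min at room temperature, following the beta-lactamase read.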

[19] = qHTS assay to identify small molecule antagonists of the progesterone receptor (PR) signaling pathway - cell viability counter screen (AID 1346798); further: nearly all actives have a fitted effect of over 50% in size; further: potency means the concentration at half of the fitted maximal effect
Summary of the method: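 Same-well multiplex: after 16 hr at 37C with compound and R5020 stimulation, HEK293T cells carrying a UAS-bla reporter received LiveBLAzer substrate (2 hr RT), then CellTiter-Glo (30 min RT) for luminescent viability.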

Chain of Thyrotropin receptor (Homo sapiens) (P16473 whole entry, looked up): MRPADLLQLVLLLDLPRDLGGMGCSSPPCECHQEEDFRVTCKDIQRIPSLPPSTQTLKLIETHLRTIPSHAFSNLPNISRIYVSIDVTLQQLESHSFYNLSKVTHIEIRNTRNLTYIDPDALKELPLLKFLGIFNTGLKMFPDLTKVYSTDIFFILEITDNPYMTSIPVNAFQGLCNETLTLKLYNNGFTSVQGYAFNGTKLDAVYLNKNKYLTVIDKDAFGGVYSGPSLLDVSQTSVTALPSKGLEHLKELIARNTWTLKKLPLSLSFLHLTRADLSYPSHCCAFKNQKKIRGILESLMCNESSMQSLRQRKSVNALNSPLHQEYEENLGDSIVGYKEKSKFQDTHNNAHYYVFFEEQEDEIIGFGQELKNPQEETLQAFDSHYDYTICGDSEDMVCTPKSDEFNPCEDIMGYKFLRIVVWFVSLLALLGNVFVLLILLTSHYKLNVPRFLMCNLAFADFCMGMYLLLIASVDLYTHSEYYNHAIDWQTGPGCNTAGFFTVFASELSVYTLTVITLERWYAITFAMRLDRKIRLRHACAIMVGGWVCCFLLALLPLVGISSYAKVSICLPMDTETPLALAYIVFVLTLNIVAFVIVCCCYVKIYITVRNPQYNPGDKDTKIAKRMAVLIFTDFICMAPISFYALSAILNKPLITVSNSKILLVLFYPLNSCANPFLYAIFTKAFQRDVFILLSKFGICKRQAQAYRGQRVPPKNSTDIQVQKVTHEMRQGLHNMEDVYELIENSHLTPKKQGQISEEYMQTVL
Chain of Estrogen receptor (Homo sapiens) (P03372 whole entry, looked up): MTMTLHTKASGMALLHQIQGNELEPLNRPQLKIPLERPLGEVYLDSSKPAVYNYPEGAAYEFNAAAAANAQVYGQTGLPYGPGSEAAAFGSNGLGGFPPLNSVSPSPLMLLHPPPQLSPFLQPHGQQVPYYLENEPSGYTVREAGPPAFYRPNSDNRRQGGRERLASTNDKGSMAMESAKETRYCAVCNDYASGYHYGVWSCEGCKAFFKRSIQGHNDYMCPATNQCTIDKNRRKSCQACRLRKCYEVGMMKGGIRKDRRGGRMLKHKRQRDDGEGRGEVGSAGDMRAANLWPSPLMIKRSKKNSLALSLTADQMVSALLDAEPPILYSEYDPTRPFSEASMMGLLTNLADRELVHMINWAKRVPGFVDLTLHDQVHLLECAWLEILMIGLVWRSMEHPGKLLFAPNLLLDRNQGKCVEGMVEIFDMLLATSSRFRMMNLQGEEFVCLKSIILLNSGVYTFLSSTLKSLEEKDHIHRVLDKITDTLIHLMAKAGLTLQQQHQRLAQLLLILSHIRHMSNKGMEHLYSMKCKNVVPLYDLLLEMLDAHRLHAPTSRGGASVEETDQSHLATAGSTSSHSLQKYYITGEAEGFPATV
Chain of Thyrotropin-releasing hormone receptor (Homo sapiens) (P34981 whole entry, looked up): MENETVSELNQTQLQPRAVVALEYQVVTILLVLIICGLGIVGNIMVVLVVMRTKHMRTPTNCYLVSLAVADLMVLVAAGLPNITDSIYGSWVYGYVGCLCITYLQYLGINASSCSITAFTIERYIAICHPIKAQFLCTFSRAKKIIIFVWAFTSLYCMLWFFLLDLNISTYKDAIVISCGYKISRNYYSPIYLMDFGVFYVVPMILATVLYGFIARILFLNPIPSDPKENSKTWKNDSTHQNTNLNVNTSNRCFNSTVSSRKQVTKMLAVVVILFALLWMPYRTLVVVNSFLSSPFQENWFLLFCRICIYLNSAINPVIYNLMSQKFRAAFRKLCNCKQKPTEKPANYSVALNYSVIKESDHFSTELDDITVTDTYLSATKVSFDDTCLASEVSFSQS
Chain of Androgen receptor (Homo sapiens) (P10275 whole entry, looked up): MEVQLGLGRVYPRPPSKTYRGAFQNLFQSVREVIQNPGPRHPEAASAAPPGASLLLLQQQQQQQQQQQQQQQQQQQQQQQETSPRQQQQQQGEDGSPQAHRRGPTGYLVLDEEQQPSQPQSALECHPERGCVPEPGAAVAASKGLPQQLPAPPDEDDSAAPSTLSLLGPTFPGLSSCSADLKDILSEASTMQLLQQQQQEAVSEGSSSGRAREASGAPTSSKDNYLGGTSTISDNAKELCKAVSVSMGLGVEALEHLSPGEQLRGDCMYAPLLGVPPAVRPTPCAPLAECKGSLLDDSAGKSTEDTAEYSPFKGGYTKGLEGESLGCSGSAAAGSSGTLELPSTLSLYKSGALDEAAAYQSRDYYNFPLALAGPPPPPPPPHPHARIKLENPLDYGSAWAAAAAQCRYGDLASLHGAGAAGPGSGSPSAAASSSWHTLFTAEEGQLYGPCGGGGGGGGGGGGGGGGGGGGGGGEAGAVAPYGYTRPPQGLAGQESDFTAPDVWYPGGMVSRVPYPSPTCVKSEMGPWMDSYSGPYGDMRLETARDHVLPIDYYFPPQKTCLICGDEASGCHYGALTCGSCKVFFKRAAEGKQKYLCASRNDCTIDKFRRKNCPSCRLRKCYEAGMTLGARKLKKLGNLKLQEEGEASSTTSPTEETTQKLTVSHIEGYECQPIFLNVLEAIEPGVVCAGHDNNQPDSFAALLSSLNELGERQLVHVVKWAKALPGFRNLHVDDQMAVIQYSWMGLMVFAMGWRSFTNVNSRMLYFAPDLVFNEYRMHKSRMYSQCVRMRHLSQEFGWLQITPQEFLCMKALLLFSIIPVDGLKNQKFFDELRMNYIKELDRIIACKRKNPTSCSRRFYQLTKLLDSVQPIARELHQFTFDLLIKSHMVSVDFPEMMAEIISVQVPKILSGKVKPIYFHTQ
Chain of Progesterone receptor (Homo sapiens) (P06401 whole entry, looked up): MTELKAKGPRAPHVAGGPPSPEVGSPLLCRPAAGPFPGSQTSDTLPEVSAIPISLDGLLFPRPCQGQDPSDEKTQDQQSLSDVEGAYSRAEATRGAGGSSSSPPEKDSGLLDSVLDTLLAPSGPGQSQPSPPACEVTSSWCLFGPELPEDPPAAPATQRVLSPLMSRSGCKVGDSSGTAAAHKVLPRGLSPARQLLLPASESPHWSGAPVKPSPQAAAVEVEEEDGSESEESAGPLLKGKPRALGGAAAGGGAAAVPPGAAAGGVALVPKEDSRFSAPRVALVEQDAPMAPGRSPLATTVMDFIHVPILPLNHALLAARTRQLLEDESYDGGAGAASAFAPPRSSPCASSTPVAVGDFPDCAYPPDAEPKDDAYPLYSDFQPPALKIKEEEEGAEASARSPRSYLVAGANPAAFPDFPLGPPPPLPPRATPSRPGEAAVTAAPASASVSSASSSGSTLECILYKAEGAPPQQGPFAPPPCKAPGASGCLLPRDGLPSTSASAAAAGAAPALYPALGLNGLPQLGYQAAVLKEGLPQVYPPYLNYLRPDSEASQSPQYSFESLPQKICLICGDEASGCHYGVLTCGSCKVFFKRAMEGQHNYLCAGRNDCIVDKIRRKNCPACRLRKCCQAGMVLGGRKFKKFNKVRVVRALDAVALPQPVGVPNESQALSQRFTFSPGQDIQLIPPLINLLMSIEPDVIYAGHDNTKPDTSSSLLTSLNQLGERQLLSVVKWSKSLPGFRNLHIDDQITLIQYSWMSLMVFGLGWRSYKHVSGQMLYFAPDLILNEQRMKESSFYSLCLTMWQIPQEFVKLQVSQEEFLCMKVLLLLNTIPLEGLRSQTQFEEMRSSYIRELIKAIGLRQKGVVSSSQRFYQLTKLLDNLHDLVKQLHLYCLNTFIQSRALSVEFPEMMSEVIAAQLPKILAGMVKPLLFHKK

Compound | Potency [1] | Potency [2] | Potency [3] | Potency [4] | Potency [5] | Potency [6] | Potency [7] | Potency [8] | Potency [9] | Potency [10] | outcome [11] | Potency [12] | Potency [13] | Potency [14] | Potency [15] | Potency [16] | outcome [17] | Potency [18] | Potency [19]
CCC(C)(C)C(=O)OC1=C(c2ccc(Cl)cc2Cl)C(=O)OC12CCCCC2 | inactive | inactive | inactive | inactive | inactive | inactive | inactive | inactive | inactive | inactive | inactive | inactive | inactive | inactive | inactive |  |  |  | 
CC(Cc1ccc(C(C)(C)C)cc1)CN1C[C@@H](C)O[C@@H](C)C1 (some centres not stated) | inactive |  | inactive |  |  | inactive |  | inactive |  |  | inactive |  |  | inactive | inactive | inactive | inactive | inactive | 
CC(=O)[O-].[Tl+] | inactive |  | 38.8 µM (active) |  |  | inactive |  |  | inactive | inactive | inactive |  |  | 27.5 µM (active) |  | 2.75 µM (active) |  | inactive | inactive
CC1(C)C(/C=C(\Cl)C(F)(F)F)C1C(=O)OC(C#N)c1cccc(Oc2ccccc2)c1 (configuration not stated) | inactive |  | inactive |  |  | inactive | inactive |  |  | inactive | inactive | inactive | inactive |  | inactive | inactive | inactive | inactive | inactive
c1cc[c]([Sb]([c]2ccccc2)[c]2ccccc2)cc1 | inactive | inactive |  |  | inactive | inactive |  |  |  | inactive |  | inactive | inactive | inactive |  |  | inactive | inactive | 
O=C(O)C1C2CCC(O2)C1C(=O)O (configuration not stated) | inactive |  | inactive |  |  | inactive | inactive |  |  | inactive |  | inactive | inactive |  |  | inactive | inactive | inactive | 
Oc1ccc(C(=C(Cl)Cl)c2ccc(O)cc2)cc1 | inactive |  |  | 1.93 µM (active) | inactive |  |  |  |  |  | inactive |  |  |  | inactive | 68.5 µM (active) | inactive | inactive | 
C=CCOC(N)=O | inactive |  | inactive |  | inactive | inactive |  | inactive | inactive |  | inactive | inactive | inactive | inactive | inactive | inactive |  | inactive | inactive
O=S(=O)(c1ccc(Cl)cc1)c1ccc(Cl)cc1 | inactive |  |  | inactive |  | inactive |  |  |  | inactive | inactive |  |  | inactive | inactive | inactive | inactive | inactive | 
CC(=O)[O-].CC(=O)[O-].[Hg+2] | 10.9 µM (active) |  | 6.11 µM (active) |  |  | 21.7 µM (active) |  |  | 3.44 µM (active) | 13.8 µM (active) |  |  |  | 6.11 µM (active) | inactive | 3.06 µM (active) |  | 24.5 µM (active) | 1.37 µM (active)
CCCSP(=O)(OCC)SCCC | inactive | 50.3 µM (active) | inactive |  | inactive | inactive | inactive |  |  | inactive | inactive | inactive | inactive | inactive | inactive |  | inactive | inactive | inactive
COc1ccc(N)cc1N | inactive |  | 22.4 µM (active) |  |  | 63.1 µM (active) |  | inactive | inactive |  |  | inactive | inactive | 50.1 µM (active) | inactive | 7.08 µM (active) and 13.1 µM (active) |  | 7.14 µM (active) and 11.8 µM (active) | inactive
O=C1c2ccccc2C(=O)C1C(=O)C(c1ccccc1)c1ccc(Cl)cc1 (configuration not stated) | 27.3 µM (active) |  |  | inactive |  |  |  | 19.3 µM (active) |  | inactive | inactive |  |  | 21.7 µM (active) | inactive | 24.3 µM (active) | inactive |  | inactive
COS(=O)(=O)c1ccc(C)cc1 | inactive | inactive | inactive | inactive | inactive | inactive | inactive | inactive | inactive | inactive | inactive | inactive | inactive | inactive | inactive |  | inactive | inactive | 
O=C(CCl)C(Cl)Cl | 27.6 µM (active) |  |  | inactive | inactive |  |  |  | 27.6 µM (active) | inactive | inactive | inactive | inactive | 15.5 µM (active) | inactive | 9.78 µM (active) | inactive | inactive | 43.7 µM (active)
N#C/C=C/C#N | inactive |  |  |  |  | inactive | inactive | 45.3 µM (active) | inactive | inactive | inactive | inactive | inactive | inactive |  | inactive | inactive | inactive | inactive
